# Results taken from PubChem BioAssay (NCI).
# The panel holds about 83,000 compounds, 20% with a hit somewhere; the sample as a whole holds those more often.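 Plates (96-well) were seeded with cells, treated with compound at one concentration, and incubated for 48 hours before percent growth was determined.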 A number with no mark means an inactive call. Activity calls are given as the source filed them. Rule for the calls: active = growth percent below 10; inactive = the rest.
# What was measured:
# Assay in all cases: NCI-60 one-dose screen, 48 h (100 = growth as untreated, 0 = no growth, -100 = all killed)
# Settings in all cases: 10 µM unless noted
# [1] = tested on: DU-145 prostate
# [2] = tested on: K-562 leukemia
# [3] = tested on: MALME-3M melanoma
# [4] = tested on: MDA-MB-231 breast
# [5] = tested on: RXF 393 renal
# [6] = tested on: SF-268 CNS
# [7] = tested on: SF-295 CNS
# [8] = tested on: SF-539 CNS
# [9] = tested on: UACC-257 melanoma
# [10] = tested on: M14 melanoma
# [11] = tested on: HCT-15 colon
# [12] = tested on: HT29 colon
# [13] = tested on: SNB-75 CNS
# [14] = tested on: SNB-19 CNS
# [15] = tested on: U251 CNS
# [16] = tested on: PC-3 prostate
# [17] = tested on: SK-MEL-5 melanoma
# [18] = tested on: UACC-62 melanoma
# [19] = tested on: LOX IMVI melanoma
# [20] = tested on: SK-MEL-28 melanoma
Compound,growth [1],growth [2],growth [3],growth [4],growth [5],growth [6],growth [7],growth [8],growth [9],growth [10],growth [11],growth [12],growth [13],growth [14],growth [15],growth [16],growth [17],growth [18],growth [19],growth [20]
Cc1ccc2c(n1)C(=O)C(Cl)=C(Nc1ccc(C#N)cc1)C2=O,112%,5.72% (active),27%,92.3%,92.1%,97%,118%,100%,74.8%,86.2%,1.89% (active),106%,110%,96.4%,96.6%,89.6%,98.9%,95.7%,70.4%,99.8%
O=C(Nc1cccc(C(F)(F)F)c1)N1CCN(c2cc(-c3cn(-c4ccccc4)nc3-c3cccc(O)c3)ccn2)CC1,61.2%,30.6%,46.3%,54%,46.7%,59.4%,22.8%,54.7%,67.6%,41.2%,22.2%,24.5%,71.8%,57.4%,48.1%,28.2%,40.2%,40%,25.5%,55%
Cn1c2nc3ccccc3c-2cc2ccccc21,30.9%,21.1%,36.6%,36.1%,43.3%,57.3%,39.6%,39.1%,49.2%,48.3%,25%,30.2%,82.3%,45.5%,41.7%,46.2%,31.2%,46.2%,18.9%,76.1%
Nc1ncc(-c2ccc3ncnc(NCc4ccccc4)c3c2)cn1,23.7%,67.6%,38%,39.8%,8.82% (active),44.8%,47.4%,44.3%,85.1%,65.6%,42.8%,55.3%,41.2%,52%,64.1%,34.7%,48.6%,44.8%,38.6%,57.6%
O=C(CSc1nnc(-c2ccc(Cl)cc2)n1-c1ccccc1)Nc1ccccc1Cl,68.4%,67.1%,79.2%,44.8%,74%,81.5%,31.5%,52.1%,95.1%,78.2%,76.8%,67.5%,65.8%,82.4%,61.6%,77.8%,95.4%,95.7%,15%,99.2%
Cc1ccc2c(n1)C(=O)C(Cl)=C(Nc1cccc(C)c1C)C2=O,-11% (active),-2.38% (active),-5.61% (active),-1.12% (active),7.14% (active),2.79% (active),-52.6% (active),-55.9% (active),-77.5% (active),-29.2% (active),9.66% (active),87.6%,61.2%,13.3%,-7.55% (active),12.4%,-66.1% (active),0.0061% (active),-21.1% (active),6.66% (active)
O=S(=O)(NCCCNc1nccc(-c2[nH]c(-c3ccccc3)nc2-c2ccc(F)c(O)c2)n1)c1cccc2ccccc12,61.5%,23.3%,32.8%,77.2%,75.4%,75.3%,45.7%,93.7%,44.1%,29.4%,39.4%,101%,75.4%,76.5%,50.5%,52.8%,34.1%,26.3%,31.9%,54.3%
CCCC/C(=C\c1ccc(O)c(O)c1)C(=O)NC(Cc1ccccc1)C(=O)C(=O)NCCc1ccc(OC)cc1 (stereo not given),104%,91.5%,101%,92.1%,96%,92%,97.8%,91.6%,100%,95%,93.4%,105%,86.9%,91.2%,103%,94.4%,98.9%,86.6%,89.4%,102%
Cc1ccc2c(n1)C(=O)C(Cl)=C(Nc1ccc(C(C)C)cc1)C2=O,16.2%,0.714% (active),-33.9% (active),-41% (active),-93.6% (active),77.1%,82.8%,96.2%,-70.3% (active),25.6%,-60.1% (active),102%,109%,75.4%,70.2%,54%,37.3%,86.3%,-66.3% (active),6.95% (active)
O=C(CSc1nnc(-c2ccc(Cl)cc2)n1-c1ccccc1)Nc1ccc(Cl)cc1,62.1%,59.1%,51%,12.9%,22.9%,41.4%,17.2%,-15% (active),88.2%,62.7%,81.5%,62.6%,-11.2% (active),59.6%,32.7%,61.4%,82.2%,76.1%,10.8%,71.2%
COc1cc(C(=O)c2cc(C(C)=O)c3c(C)cccn23)cc(OC)c1OC,107%,94.6%,89.1%,76.1%,81.1%,106%,109%,97.5%,98.2%,96.1%,88.6%,103%,64.6%,78.7%,96.7%,90.2%,97.1%,70.5%,96.7%,103%
C#CCn1cc(/C=N/Nc2nc(-c3ccc(Br)cc3)cs2)c2ccccc21,114%,110%,100%,95.8%,105%,108%,97.6%,93%,105%,93.9%,95.3%,104%,95.4%,96.6%,101%,91.7%,98.7%,91.5%,94.4%,103%
CC/C(=C(/c1ccc(Cl)cc1)c1ccc(OCCN)cc1)c1ccccc1,82.7%,19.7%,94.8%,86.6%,92.8%,103%,107%,98.6%,106%,88.7%,55.7%,79.9%,110%,99.8%,92.6%,103%,99.1%,107%,27.8%,108%
COc1ccc(/C=N/NC(=O)CSc2nc(-c3cnccn3)cc(-c3cccs3)c2C#N)cc1OC,100%,95.5%,69.1%,50.1%,-12.9% (active),70.5%,83.1%,36.7%,91.7%,77.5%,89.1%,60.9%,81.9%,78.1%,21%,80.8%,34.8%,19.8%,59.9%,98.2%
Cn1cc(C2=C(c3coc4cc(Br)ccc34)C(=O)NC2=O)c2ccccc21,108%,27.4%,104%,87.8%,66.3%,83.5%,86.9%,69.5%,100%,68.7%,37.3%,51.7%,10.5%,90.7%,83.7%,69.3%,89.6%,60.1%,69.2%,88.6%
CCCNNC(=O)c1ccc(-c2ccc(NC(=O)CCCCCCC(=O)N[C@H](C(=O)N3C[C@H](O)C[C@H]3C(=O)N[C@@H](C)c3ccc(-c4scnc4C)cc3)C(C)(C)C)cc2)cc1,32.4%,15.5%,32%,24.1%,-33% (active),46.3%,46.8%,27.3%,23.6%,39.8%,97.5%,5.44% (active),55.1%,28.6%,17.1%,37.2%,-0.921% (active),-5.46% (active),-41.8% (active),23.9%

Compound,growth [1],growth [2],growth [3],growth [4],growth [5],growth [6],growth [7],growth [8],growth [9],growth [10],growth [11],growth [12],growth [13],growth [14],growth [15],growth [16],growth [17],growth [18],growth [19],growth [20]
N#C/C(=C\c1cccc2c1OCO2)C(=O)Nc1sc2c(c1C#N)CCCC2,111%,104%,105%,95.6%,123%,103%,97.2%,97%,110%,97.5%,102%,124%,102%,95.4%,96.9%,109%,101%,90.8%,104%,102%
O=C(Nc1ccc(Cl)c(C(F)(F)F)c1)Nc1ccc2c(ccn2C(=O)c2cccc(F)c2)c1,24.5%,11.4%,56%,87%,28.7%,55.4%,5.17% (active),66.7%,60.6%,56.2%,17%,39.8%,55%,39.7%,23.3%,9.11% (active),62.9%,39.7%,38.4%,46.6%
COc1ccc2c(c1)c(-c1nc(N)nnc1-c1c[nH]c3ccccc13)cn2C,59.6%,16.3%,37.2%,46.2%,39.5%,45.6%,23.7%,25.2%,67.4%,29.8%,22.9%,14.5%,-11.9% (active),31.5%,24.6%,43.4%,26%,26.1%,33.1%,54.5%
CCC(=C(c1ccc(OCCN2CCCCCC2)cc1)c1ccc(OCCN2CCCCCC2)cc1)c1ccc(Cl)cc1,39.4%,-32.8% (active),-55.4% (active),33.6%,-72.3% (active),56%,-77.3% (active),-79.6% (active),-55.8% (active),-74.4% (active),-58.9% (active),-44.7% (active),62%,-21.3% (active),-69.8% (active),27.7%,,-35.4% (active),-89.6% (active),-82% (active)
O=C(CCl)Nc1ccc(NC(=O)c2cc(Cl)ccc2O)c(Cl)c1,95.2%,32.8%,81.8%,87.6%,87.4%,85%,83.6%,73.1%,89.9%,76.6%,25.9%,64.6%,77.1%,80%,42.8%,87.1%,,56.4%,-88.1% (active),88.5%
COc1ccc(-c2cc(-c3ccc(N4CCOCC4)cc3)n3c(n2)nc2ccccc23)cc1OC,91.2%,68.9%,93.3%,70.9%,72.8%,90.7%,100%,76.7%,97.7%,93.1%,83.1%,105%,83.3%,85.1%,86.1%,73%,55.8%,94.3%,78.4%,94.4%
CN1CCN(Cc2ccc(NC(=O)c3cncc(C#Cc4cnc5ccc(NCCO)nn45)c3)cc2C(F)(F)F)CC1,-2.12% (active),5.38% (active),-69.7% (active),1.53% (active),-74.3% (active),-40.9% (active),16.6%,-74.4% (active),-6.58% (active),-70.9% (active),33.2%,-28% (active),-90.5% (active),0.946% (active),-19.6% (active),3.35% (active),,-32.7% (active),-87.8% (active),-24.4% (active)
Brc1ccc(-c2cc(-c3ccc4c(c3)OC=CO4)n[nH]2)s1,99.1%,31.5%,70.3%,90.8%,101%,89%,82.6%,85.2%,90.7%,75.3%,61.9%,74.1%,74%,91.7%,88.8%,101%,89.4%,83.2%,89.9%,91.6%
CCOC(=O)c1ccc(NC2=CC(=O)C(C)=C(C)C2=O)cc1,109%,61.6%,97.1%,75.2%,93.2%,85.6%,52.1%,99.2%,84.1%,89.7%,88.5%,110%,78.7%,71.9%,81.6%,49%,,74.1%,46%,109%
CC[C@H](CC[C@@H](C)[C@H]1CC[C@H]2[C@@H]3CC(=O)C4=CC(=O)/C(=C/c5ccc([N+](=O)[O-])cc5)C[C@]4(C)[C@H]3CC[C@]12C)C(C)C,104%,81.4%,101%,98.2%,120%,108%,97.1%,97.3%,110%,89.7%,96.9%,104%,96.1%,102%,100%,94.8%,,90.2%,107%,104%
O=C(CCCCCCN1CC(=O)N2[C@@H](c3ccccc3Br)c3[nH]c4ccccc4c3C[C@H]2C1=O)NO,62.7%,22.6%,14.4%,50%,43.1%,79.6%,55.3%,51%,39.9%,42.1%,90.2%,37.2%,21.8%,55.4%,44.7%,56%,30%,21.6%,-60.4% (active),31.6%
CCc1cc(O)ccc1Nc1cc(-c2ccc(-n3cccn3)cc2)[nH]n1,71.5%,18.9%,110%,92.9%,108%,66%,36.5%,79.4%,70%,47.4%,33.6%,77.4%,117%,69%,82.5%,60.9%,49.2%,43.2%,26.1%,80.8%
COc1cc(C(=O)c2cc(C(C)=O)c3cccc(C)n23)cc(OC)c1OC,68.3%,15.6%,46.2%,37.4%,46.6%,54%,17.9%,46.8%,56%,5.73% (active),17.9%,8.74% (active),5.39% (active),39.8%,30.9%,55.7%,33.3%,23.3%,39.2%,61.8%
Brc1cc(-c2cc(-c3ccc4c(c3)OC=CO4)[nH]n2)cs1,95.9%,41.3%,64%,81.2%,93.7%,90.1%,79.1%,85.2%,101%,83.3%,51%,90%,83.5%,84.1%,81.3%,97.3%,87.5%,76.9%,80%,94.2%
O=C1C(N2CCN(c3ccccc3)CC2)=C(Cl)C(=O)c2ncccc21,45.7%,6.19% (active),-1.87% (active),75.3%,27.8%,79.4%,103%,81.2%,55.4%,69.6%,20.3%,106%,83.7%,81.5%,79.5%,71.9%,95.1%,61.8%,10.4%,83%
